Results as given in ChEMBL document CHEMBL3433997, “St. Jude Leishmania screening dataset” (2016).

Columns and labels:
Format in all cases: functional
[1] = target: Solute carrier family 2, facilitated glucose transporter member 1 (Homo sapiens) (UniProt P11166); experiment: ST_JUDE_LEISH: Cytotoxicity at 2uM final concentration against transgenic Leishmania Mexicana promastigotes LmGLUT1 that are glucose transport deficient and complemented with the human glucose transporter GLUT1. Activity is measured by DNA content using SYBR green in vitro
[2] = target: Hexose transporter 1 (Plasmodium falciparum) (UniProt O97467); experiment: ST_JUDE_LEISH: Cytotoxicity at 2uM final concentration against transgenic Leishmania Mexicana promastigotes LmPfHT that are glucose transport deficient and complemented with the Plasmodium falciparum hexose transporter. Activity is measured by DNA content using SYBR green in vitro
[3] = target: Glucose transporter (Leishmania mexicana) (UniProt O61059); experiment: ST_JUDE_LEISH: Cytotoxicity at 2uM final concentration against transgenic Leishmania Mexicana promastigotes LmGT2 that are glucose transport deficient and complemented with the L. Mexicana glucose transporter 2. Activity is measured by DNA content using SYBR green in vitro

Sequence of Solute carrier family 2, facilitated glucose transporter member 1 (Homo sapiens) (P11166 whole entry): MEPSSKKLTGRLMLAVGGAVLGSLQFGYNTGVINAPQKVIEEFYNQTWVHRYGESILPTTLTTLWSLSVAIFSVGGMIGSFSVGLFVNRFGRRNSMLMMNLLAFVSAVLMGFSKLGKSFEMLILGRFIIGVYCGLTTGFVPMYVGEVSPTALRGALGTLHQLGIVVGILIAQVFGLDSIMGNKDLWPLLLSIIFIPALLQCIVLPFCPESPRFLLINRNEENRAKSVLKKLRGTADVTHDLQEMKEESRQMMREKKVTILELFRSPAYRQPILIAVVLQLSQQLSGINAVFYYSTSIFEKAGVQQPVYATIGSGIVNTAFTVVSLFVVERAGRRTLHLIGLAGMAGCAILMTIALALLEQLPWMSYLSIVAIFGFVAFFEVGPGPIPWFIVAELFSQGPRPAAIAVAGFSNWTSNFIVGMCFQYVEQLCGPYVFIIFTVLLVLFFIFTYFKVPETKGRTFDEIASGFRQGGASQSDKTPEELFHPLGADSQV

Structure (SMILES)	inhibition [1] [%]	inhibition [2] [%]	inhibition [3] [%]
COc1cccc(-c2ccc3c(-c4cccc(NC(C)=O)c4)cnc(N)c3c2)c1	5.41	4.32	3.78
COc1ccc(C2C(C(=O)Nc3ccc4c(c3)OCO4)c3cc(OC)c(OC)cc3C(=O)N2C)cc1 (centres undefined)	2.12	1.73	0.53
CC(Oc1ccc(Cl)cc1)C(=O)N(C)C1CCN(CCCCCNC(=O)/C=C/c2ccc(Cl)c(Cl)c2)CC1 (centres undefined)	1.06	3.1	1.95
O=C(Nc1ccc(-c2cccc(-c3nc4cc(C(F)(F)F)ccc4[nH]3)c2)cc1)Nc1ccc(Cl)c(Cl)c1	10.9	7.67	13
O=C(c1ccccc1)N1CCC(CN2CCOC(c3ccccc3)(c3ccccc3)C2)CC1	3.71	3.92	2.8
Cc1cc2c(cc1C(F)(F)F)N(C(=O)Nc1cnc(OCCN(C)C)c(C(F)(F)F)c1)CC2	7.92	6.97	6.3
CCOC(=O)c1cnc2c(OC)cc(OC)c(Cl)c2c1Nc1ccccc1	5.44	4.89	6.19
O=C(c1cc(OC(F)(F)F)ccc1O)N1CCN(c2ccccc2)CC1	5.08	4.52	7.06
CCNc1cc(C(=O)N[C@@H](Cc2ccccc2)[C@H](O)CN[C@@H]2CCc3ccccc32)cc(N2CCCCS2(=O)=O)c1	1.06	1.96	1.17
O=C(NCCCCCN1CCC(c2c[nH]c3ccccc23)CC1)c1ccc(-c2ccccc2)nc1	2.41	2.42	2.97
c1ccc(C2CCN(Cc3ccc(-c4c[nH]c5nc(NC6CCCC6)ncc45)cc3)CC2)cc1	2.79	2.07	1.65
O=C(NCCCN1CCOCC1)c1ccc(-c2cccc(NC(=O)c3ccc(Cl)c(Cl)c3)c2)cc1	2.04	1.79	-0.88
COc1cc2ncnc(Nc3ccc(Br)c(Cl)c3)c2cc1OC	5.07	5.81	3.09
CS(=O)(=O)c1ccc(CCNCc2ccc(-c3ccc(CNC4Cc5ccccc5C4)cc3)nc2)cc1	-0.55	-0.45	2.3
CCCCCCOc1ccc2ccccc2c1CNCCCCCCNCc1c(OCCCCCC)ccc2ccccc12	16.8	21.5	7.86
Cc1cc(N2CCN(C)CC2)nc2ccc(NC(=O)Cc3cccc(C(F)(F)F)c3)cc12	2.34	1.8	5.56
Cc1cccc2nc(-c3ccc(-c4ccc(CNCC5CCCO5)cc4)s3)[nH]c12 (centres undefined)	1.99	2.71	1.98
CC(C)(C)c1ccc(CNC(=O)c2cc(CNC3CCC(N)CC3)ccc2O)cc1 (centres undefined)	0.08	-1.35	0.99
COc1cc(NC2=NS(=O)(=O)c3cc(Cl)ccc3N2C)cc(OC)c1OC	6.86	6.41	7.53
O=C(N[C@H]1CCN(Cc2ccc(OC3CCN(Cc4ccccc4)CC3)cc2)C1)c1ccc(Cl)c(Cl)c1	-0.36	-1.3	-1.06
CN(C)CCCOc1ccc(CN2CC[C@H](NC(=O)c3ccc(Cl)c(Cl)c3)C2)cc1Cl	13.3	10.7	8.69
Cc1cc(N2CCCCC2)nc2ccc(NC(=O)c3cc(=O)c4ccccc4o3)cc12	5.94	7.2	0.66
COc1ccc2nccc([C@@H](O)CN3CCC(NCc4ccc5nsnc5c4)CC3)c2c1	0.12	-1.13	-0.38
CCC(C)c1cnc2nc(N)nc(N)c2c1C (centres undefined)	1.18	1.66	2.42

Structure (SMILES)	inhibition [1] [%]	inhibition [2] [%]	inhibition [3] [%]
c1cc(CN2CCN(CCN3CCOCC3)CC2)cc(-c2csc(-c3nc4ccccc4[nH]3)c2)c1	5.51	5.16	4.63
COc1cccc2cc(C(=O)N[C@@H](CC(C)C)C(=O)NC(/C=N/NC(=O)c3ccccc3)CCc3ccccc3)oc12 (some centres undefined)	-0.59	2.83	0.75
N#Cc1ccc(CCNc2nccc(-c3cccc(CN4CCNCC4)c3)n2)cc1	12.3	12.8	6.7
Cc1ccc(Nc2nc(C)cc(NC3CCN(C)CC3)n2)cc1	1.14	3.12	5.43
Cc1cc(NC2CCCC2)nc(Nc2ccccc2F)n1	11.8	4.74	2.95
Nc1c2ccccc2nc2cc([N+](=O)[O-])ccc12	8.44	9.98	0.99
O=S(=O)(NCCN1CCCC1)c1cccc(-c2cccc(CNCc3ccsc3)c2)c1	-0.74	-0.16	1.71
COC(=O)c1cccc(CNCc2cccc(-c3cccc(-c4nc5ccccc5[nH]4)c3)c2)c1	1.94	3.05	2.93
Cc1cccc(Oc2cccc3[nH]nc(N)c23)c1	3.75	3.96	3.98
CCN(CCCN1CCCCC1)c1cc(C)nc(Nc2ccc(C(C)C)cc2)n1	-0.68	1.56	2.4
CNCc1ccc(CN(C)c2nc(N)c3cc(OC)c(OC)cc3n2)cc1	4.8	5.4	6.34
Cc1c(F)cc(C(=O)NC2CC2)cc1-c1ccc2c(cnn2S(=O)(=O)c2cccs2)c1	2.62	5.11	0.02
COc1ccc2c(Nc3ccc(N4CCN(C)CC4)cc3)cc(C)nc2c1	9.36	6.21	4.55
CCCc1ccc(NC(=O)c2ccc(CN3CCCN(Cc4cccc(O)c4)CC3)cc2)cc1	3.2	2.61	3.95
O=C(NCc1ccccc1F)c1ccc(N2CCC(NCc3cccc(-n4cccn4)c3)CC2)cc1	-0.13	3.43	-1.93
CS(=O)(=O)c1ccc(-c2cnc(N)c(-c3cccc(O)c3)c2)cc1	6.6	6.49	6.07
CCCNCc1ccc(-c2ccc(CN(CC3CCCO3)C(=O)COc3ccccc3Cl)cc2)nc1 (centres undefined)	4.33	4.73	2.71
CC1(C)[C@H]2CC[C@@H](CNc3nc(NCCc4c[nH]cn4)nc(Nc4ccc(Oc5ccccc5)cc4)n3)[C@@H]1C2	1.23	-1.54	-1.61
N=C(NC1CC1)c1ccc2[nH]c(CCCCCc3nc4cc(C(=N)NC5CC5)ccc4[nH]3)nc2c1	-1.14	-0.68	1.61
O=C(Nc1ccc2c(c1)CCC2)N[C@H]1CCN(CCCCCNC(=O)C2CC2c2ccc(Cl)c(Cl)c2)C1 (some centres undefined)	-0.7	0.43	-0.01
COc1ccc(-c2cccc(NC(=O)c3cccc(C#N)c3)c2)cc1CN1CCC(O)CC1	3.79	3.97	4.2
N=C(N)c1ccc(NN=Cc2ccc(Oc3ccc(C(=N)N)cc3)cc2)cc1	3.43	3.55	0.79
CC(=O)OC[C@H]1O[C@@H](C#Cc2ccccc2)[C@H](OC(C)=O)[C@@H](OC(C)=O)[C@@H]1OC(C)=O	1.22	2.07	0.66
COc1ccc2nccc(N3CCC(SCCNS(=O)(=O)c4ccc5c(c4)OCCO5)C3)c2n1 (centres undefined)	5.04	3.57	-0.04

Structure (SMILES)	inhibition [1] [%]	inhibition [2] [%]	inhibition [3] [%]
COc1ccc(CN2CCCN(Cc3cccc(NC(=O)c4ccc(Cl)c(Cl)c4)c3)CC2)cc1	2.61	4.62	0.01
COc1cc(NC(=O)C(c2ccc(Cl)cc2)C(C)C)cc(OC)c1OC (centres undefined)	2.52	1.79	5.89
CC(O)C1CCCCN1C(=O)c1cccc(-c2ccc(-c3nc4ccccc4[nH]3)s2)c1 (centres undefined)	3.87	5.96	5.38
CC(C)CCN1CCC(Oc2ccc(NC(=O)c3ccsc3)cc2Cl)CC1	-0.7	1.67	1.45
Oc1cc2c(cc1CN1CCN(Cc3ccc(Cl)s3)CC1)CCC2	2.02	4.66	1.82
CCNc1cc(C(=O)N[C@@H](Cc2ccccc2)[C@H](O)CNCCc2cccc(C(F)(F)F)c2)cc(N2CCCC2=O)c1	1.16	1.57	-0.87
COc1c(C2CCN(CCCCNC(=O)c3ccc(-c4ccc(C(F)(F)F)cc4)c(C(=O)OC(C)C)c3)CC2)ccc2c1CCCC2	1.36	1.79	0.91
CCCCCCc1cc2cc(-c3nc(-c4ccc(OC)cc4)cs3)c(=O)oc2cc1O	–	–	-8.01
COc1ccccc1C1CC(c2ccccc2)=NN1C(=O)c1ccccc1 (centres undefined)	-3.13	-0.25	-0.28
CCCCCCc1ncc(-c2cc3cc(O)c(-c4ccccc4)cc3oc2=O)s1	–	–	-5.92
N=C(N)c1cc(Cl)cc(NC(=O)Nc2cc(Cl)cc(C(=N)N)c2)c1	2.37	1.25	1.53
COc1ccc(CNCc2ccc(-c3ccc(-c4nc5cccc(C)c5[nH]4)s3)cc2)cc1	18.1	13.2	12.6
Cc1cc2nc(-c3ccc(C(=O)NC4CCN(Cc5ccccc5)CC4)s3)[nH]c2cc1C	2.92	2.77	2.98
Fc1ccc2[nH]ccc(=NN=Cc3ccccc3Cl)c2c1	-0.64	0.73	1.87
Cc1cccc2nc(-c3ccc(-c4cccc(CNCc5ccccc5)c4)cc3)[nH]c12	16.8	9.57	6.25
CCCCCCCCCCS(=O)(=O)N[C@H](COCc1cccc(Oc2ccccc2)c1)COP(=O)(O)OC	0.47	0.77	-1.2
O=C(/C=C/c1ccc(Cl)c(Cl)c1)NCCCCCN1CCC(CCNC(=O)c2snnc2-c2ccccc2)CC1	0.24	4.7	-0.16
Cc1[nH]c(C)c(-c2csc3ccccc23)c(=O)c1Cl	5.32	5.33	3.61
COc1ccc(-c2ccc(NC(=O)c3cccc(C#N)c3)cc2)cc1CN1CCCN(C)CC1	4.08	2.42	-0.48
Cc1nc2ccccc2n1C1CC2CCC(C1)N2CCCC1(c2ccccc2)CCN(C(=O)OCc2ccccc2)CC1 (centres undefined)	3.25	0.85	2.57
O=C(/C=C/c1ccc(Cl)cc1)NCCCCCN1CCCN(C(=O)Nc2ccc(Cl)c(C(F)(F)F)c2)CC1	1.83	2.68	2.81
N=c1c2c(n(Cc3ccccc3)c3c1CCC3)CCCC2	26.6	28.1	7.1
COc1ccc(CN2CCC(CN3CC4(OC3=O)c3ccccc3-c3ccccc34)C2)c(O)c1 (centres undefined)	10.8	9.02	11
